Hits are enriched below; roughly 18% of the tested compounds scored in any of these assays.
TDP1 cell noCPT: qHTS for Inhibitors of human tyrosyl-DNA phosphodiesterase 1 (TDP1): qHTS in cells in absence of CPT | Potency, µM (series often up to 46.2 µM), usual class: inhibitors | DT40 Tdp1-/- hTDP1 cells, no CPT, ATP luminescence, 48 h | AID 686978, 2013 | 15% of 420,000 active; further: nearly all actives have a fitted effect of over 55% in size
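A cellular qHTS used chicken DT40 cells lacking endogenous Tdp1 but carrying stably transfected human TDP1. Compounds were applied without camptothecin, and cell growth kinetics were judged by ATP-dependent luminescence after ≥48 hr.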
Six1-Eya2 blk: blocks human Six1 binding to Eya2 | Q15475+O00167 | AlphaScreen GST-Six1/His-Eya2 binding, biochemical; stronger effect = lower value | activity change, % (concentration not given with the values) | 0.56% of 360,000 active | AID 651725; in the data active means activity change below about -65%; inconclusive means mostly about -30% to -63%
Target sequence (O00167 whole entry, looked up): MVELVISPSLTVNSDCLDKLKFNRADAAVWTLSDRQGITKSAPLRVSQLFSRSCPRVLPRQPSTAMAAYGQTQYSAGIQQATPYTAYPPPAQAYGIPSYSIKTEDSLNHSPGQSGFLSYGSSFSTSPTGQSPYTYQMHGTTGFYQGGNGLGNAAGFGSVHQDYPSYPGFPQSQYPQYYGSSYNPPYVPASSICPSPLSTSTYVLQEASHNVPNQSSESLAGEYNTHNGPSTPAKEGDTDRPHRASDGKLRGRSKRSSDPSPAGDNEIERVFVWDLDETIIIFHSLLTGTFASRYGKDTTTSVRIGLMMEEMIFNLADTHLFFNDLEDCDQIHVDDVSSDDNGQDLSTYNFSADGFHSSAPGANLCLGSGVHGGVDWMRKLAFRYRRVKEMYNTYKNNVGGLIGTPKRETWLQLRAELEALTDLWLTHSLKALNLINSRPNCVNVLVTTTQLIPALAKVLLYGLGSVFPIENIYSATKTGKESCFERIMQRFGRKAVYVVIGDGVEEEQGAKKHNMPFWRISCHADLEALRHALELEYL
Target sequence (Q15475 whole entry, looked up): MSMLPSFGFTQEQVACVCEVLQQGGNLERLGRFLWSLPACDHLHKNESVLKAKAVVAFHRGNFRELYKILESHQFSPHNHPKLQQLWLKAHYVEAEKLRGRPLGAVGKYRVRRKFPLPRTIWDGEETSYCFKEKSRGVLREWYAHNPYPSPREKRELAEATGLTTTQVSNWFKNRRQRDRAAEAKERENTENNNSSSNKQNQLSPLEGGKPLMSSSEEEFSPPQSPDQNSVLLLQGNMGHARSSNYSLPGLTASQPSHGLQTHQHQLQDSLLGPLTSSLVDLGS
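GST-Six1 + His-Eya2 (5X stock: 250/500 nM); Tris pH 8.0, 300 mM NaCl, 0.05% BSA, 0.02% Tween 20; GSH donor/Ni acceptor beads; 1 h 37 °C dark; AlphaScreen readout.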
IL1B secr inh: inhibitors of inflammasome signaling (IL-1 beta secretion) | THP-1 LPS/ATP IL-1B secretion, AlphaLISA, 16 h; stronger effect = lower value | activity change, % at 57.5 µM | 4.7% of 360,000 active | AID 743279; in the data active means activity change below about -50%; inconclusive means mostly about -30% to -49%
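THP-1 cells pretreated 1 hr with compounds (up to 57.5 uM final), then stimulated with LPS (250 ng/mL final) plus ATP (1.25 mM final); secreted IL-1B measured by AlphaLISA after 16 hr, decreased signal indicating inhibition.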
DT40 TDP1 CPT: growth inhibition of DT40 Tdp1-/-;hTDP1 cells with camptothecin (screen for TDP1 inhibitors); chicken DT40 Tdp1-/-;hTDP1 cells + 20 nM CPT, ATP luminescence, 48 h; Potency, µM (doses to about 46.2 µM), most hits filed as inhibitors; 12% of 420,000 active; further: nearly all actives have a fitted effect of over 55% in size
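Cell growth measured by CellTiter-Glo luminescence after a minimum 48 h, 37 C compound exposure with 20 nM CPT in Tdp1-knockout DT40 cells stably expressing hTDP1, seeded 400/well; qHTS titration format.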
TDP1 inh: inhibitors of human tyrosyl-DNA phosphodiesterase TDP1 | Potency, µM (highest dose often 130 µM), most hits filed as inhibitors | AID 485290 | 0.28% of 350,000 active | Q9NUW8 | recombinant TDP1, AlphaScreen DNA substrate cleavage; further: nearly all actives have a fitted effect of over 40% in size
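Tdp1 1 nM final; 15 min RT w/ cpd; substrate 15 nM, 5 min; beads 10 ug/ml, 10 min; AlphaScreen read. Neg ctrl: no enzyme.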
CtBP-E1A inh: blocks the CtBP interaction with E1A. AlphaScreen GST-E1A/His-CtBP binding, 1536-well; stronger effect = lower value. activity change, % (test concentration not listed). 0.49% of 340,000 active; in the data active means activity change below about -65%; inconclusive means mostly about -30% to -63%
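AlphaScreen with 125 nM GST-E1A and 125 nM His-CtBP (5X stocks) in Tris pH 8.0, 300 mM NaCl, BSA, Tween 20, TCEP. Compounds preincubated 2 h at 37 deg C, then glutathione donor/nickel acceptor beads added for 1 h at 37 deg C in dark.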
Numbers stand for hits; – = inactive; ? = inconclusive; · = not tested or not shown; [ ] = dose if it differs, or a comment. Unless noted, the call rests on the fitted dose curve; in most records, active means well fitted curve in the direction sought with a large enough effect; inconclusive means small, poorly fitted or top-dose-only effect, or another doubt; inactive means no such curve, though single readings can be large; an effect the other way counts as inactive or inconclusive.

SMILES	TDP1 cell noCPT	Six1-Eya2 blk	IL1B secr inh	DT40 TDP1 CPT	TDP1 inh	CtBP-E1A inh
COc1ccc(NS(=O)(=O)c2ccc(OC)c(N(C)S(=O)(=O)c3ccc(Cl)cc3)c2)cc1	6.51µM	–	-82.9	10.3µM	–	–
CC(=O)c1ccc(NC(=O)c2nc(-c3ccccc3)n(-c3ccccc3)n2)cc1	20.6µM	·	·	?	–	·
Nc1nc2ccccc2n1C(=O)c1ccccc1	18µM	–	–	?	–	·
COc1ccc2c(CNC3CCCCCC3)c(C(=O)O)n(Cc3ccc(C)cc3)c2c1	?	·	·	26µM	–	·
Cc1ccc(-c2nnc(Nc3ccc(C(=O)N(C)C)cc3)c3ccccc23)cc1S(=O)(=O)NCC1CCCO1 (stereo not drawn)	23µM	–	–	15µM	–	–
CCOC(=O)C1(CCOc2ccccc2)CCN(Cc2ccc(O)c(OC)c2)CC1	18µM	–	–	?	·	–
C1=C[C@H]2CC[C@@H]1N(c1ccccc1)O2	–	–	–	–	·	–
COc1ccc(C2=NO[C@@H]3C(=O)N(Cc4ccccc4)C(=O)[C@H]23)c(OC)c1	–	–	–	–	–	–
CCCCc1ccc(Nc2nc(N3CCOCC3)nc(N3CCOCC3)n2)cc1	?	–	–	?	–	–
CCOC(=O)C1CCN(C2CC(=O)N(c3cccc(Cl)c3)C2=O)CC1 (stereo not drawn)	–	–	–	–	–	–
CCOC(=O)c1cc(-c2ccccc2)sc1NC(=O)COC	–	–	–	–	–	–
COc1cc([N+](=O)[O-])ccc1N1C(=O)C2C3C=CC(C4CC34)C2C1=O (stereo not drawn)	?	–	–	–	–	–
O=C1c2ccccc2CN1CCNC(=S)NC1CCCCC1	–	–	–	–	–	–
CC(=O)Nc1cccc(NC(=O)CSc2ncc(-c3ccc(Cl)cc3)n2Cc2ccco2)c1	20.6µM	–	–	20.6µM	–	–
O=C(COc1ccc(F)cc1Br)N1CCN(S(=O)(=O)/C=C/c2ccccc2)CC1	?	–	-50.3	?	–	–
COc1ccc(/C=C/C(=O)Nc2cccc(S(=O)(=O)NC3=NCCCCC3)c2)cc1	23µM	?	–	?	–	–
O=C(CN(CC1CCCO1)C(=O)CNS(=O)(=O)c1ccccc1)NCc1ccc(F)cc1 (stereo not drawn)	–	–	–	–	–	–
O=C(NCC(=O)N1CCCC(C(F)(F)F)C1)c1ccc(Br)o1 (stereo not drawn)	–	–	–	–	·	–
NCC(=O)NNC(=O)OCC1c2ccccc2-c2ccccc21	–	–	–	–	·	–
COc1cc(/C=N/Nc2nc(N3CCCC3)nc(N3CCCC3)n2)ccc1O	?	–	–	–	–	–
O=C(N/N=C/c1ccc(COc2ccc(Br)cc2)o1)c1ccc2c(c1)OCO2	?	–	–	?	–	–
Cc1ccccc1/C(N)=N/OC(=O)N1c2ccccc2Sc2ccccc21	13µM	–	–	11µM	–	–
CCn1cc(/C=C(\NC(=O)c2ccc(C)cc2)C(=O)NCCCn2ccnc2)c2ccccc21	20.6µM	·	·	?	–	·
CC(Oc1ccc(Cl)cc1)C(=O)NCCN1C(=O)S/C(=C\c2cccnc2)C1=O (stereo not drawn)	18µM	–	-78	21µM	–	–
CCCN(CCC)Cc1cc(=O)oc2cc(C)c(Cl)cc12	?	–	–	?	·	–
SMILES	TDP1 cell noCPT	Six1-Eya2 blk	IL1B secr inh	DT40 TDP1 CPT	TDP1 inh	CtBP-E1A inh
COC(=O)N/N=C/c1cc(Cl)cc(Cl)c1OCc1ccccc1F	18µM	–	–	?	–	–
Cc1ccccc1OCC(=O)Nc1ccccc1C(=O)OCc1cc(=O)n2c(C)csc2n1	4.6µM	·	·	2.6µM	–	·
O=C(CCNC(=O)N1CC(=O)Nc2ccccc21)Nc1ccc(Cl)cc1	–	–	–	–	–	–
N#Cc1c(-c2cccc(Br)c2)cc(-c2cccnc2)nc1N	?	–	–	?	–	–
CCc1ccc2nc(N(CCCN(C)C)C(=O)c3ccc(S(=O)(=O)N4CCCc5ccccc54)cc3)sc2c1	?	–	-98	?	–	–
COc1ccc(NC2=CC(c3ccccc3)N(c3ccc(OC)cc3)C2=O)cc1 (stereo not drawn)	8.2µM	–	–	?	–	·
CCOc1ccc(CCNC(=O)CSC(=S)N2CCCC2)cc1OCC	?	–	–	21µM	–	–
O=C(c1ccco1)N1CCN(C(=O)c2cc(-c3ccncc3)nc3ccc(Br)cc23)CC1	9.2µM	–	–	21µM	·	–
CC(=O)c1ccc(OCc2cc(C(=O)NC(C)c3cnn(C)c3)no2)cc1 (stereo not drawn)	–	–	–	–	–	–
Cc1cccc2c(=O)cc(C(F)(F)F)[nH]c12	?	–	–	?	–	–
COc1ccc(-c2nnc(N3CCOCC3)c3ccccc23)cc1	–	–	·	–	–	–
COc1cc2c(cc1OC)C(COc1ccc(F)cc1)N(C(=O)c1ccc(S(=O)(=O)N3CCCC3)cc1)CC2 (stereo not drawn)	?	·	·	?	–	·
CCCCc1nn2c(=O)cc(COC(=O)c3cccc(Cl)c3)nc2s1	–	·	·	?	–	·
CC1CN(C(=O)COC(=O)/C=C/c2ccc(C(F)(F)F)cc2)CC(C)O1 (stereo not drawn)	–	–	–	–	–	–
CN(C(=O)COc1ccc(Cl)cc1Cl)C1(C)CCS(=O)(=O)C1 (stereo not drawn)	–	–	–	–	·	–
Cc1n(CC(=O)c2ccc(F)cc2)c2ccccc2[n+]1C	–	–	–	–	–	·
CCn1cc(C(=O)Nc2ccc(F)c(F)c2)cn1	–	–	–	–	–	–
O=C1NC2CCCCC2C(=O)N1OS(=O)(=O)c1ccccc1 (stereo not drawn)	12µM	–	-78	2.6µM	·	–
Cc1cc(C)c(S(=O)(=O)NCCc2sc3nc(-c4ccc(F)cc4)nn3c2C)c(C)c1	21µM	·	·	?	–	·
O=c1oc2ccccc2n1Cn1c(=O)oc2ccccc21	?	–	–	–	–	–
N=C1/C(=C\c2ccc(-c3ccc(C(=O)O)cc3)o2)C(=O)N=C2SC=C(c3ccccc3)N12	?	–	?	?	·	–

Screening data: PubChem, National Center for Advancing Translational Sciences (NCATS)
